Source: PubChem BioAssay AID430 (Sanford-Burnham Center for Chemical Genomics, 2006)
Hit rate of the full screen: of about 63,000 compounds, about 1,100 (1.7%) were called active. Rule as the data show it: active = cytotoxicity above about 50%; inactive = the rest. For the sample, actives were picked, then their nearest neighbours and some compounds at random. Entries with a potency or affinity are not part of this list.

experiment: cytotoxicity in HPDE-C7 cells, cell-based, fluorescence, HTS (AID 430); settings: HPDE-C7 pancreatic duct cells viability, at 10 µM, active compounds read high;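 also: cells exposed to compound for 48 hours before viability readout; 0% = vehicle and 100% = reference cytotoxic drug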

Compound | cytotoxicity
Cc1ccc(SCc2cn3c(C)csc3n2)cc1 | -10.2% (inactive)
CCOC(=O)COn1c(=O)c[n+]([O-])c2ccccc21 | -1.5% (inactive)
CCN(CC)S(=O)(=O)c1ccc(NC(=O)COc2c(OC)cccc2OC)cc1 | -2.7% (inactive)
O=C(CCCCn1c(=S)[nH]c2ccsc2c1=O)NCc1ccco1 | -3% (inactive)
COc1ccccc1Cn1c(=O)c2ccccc2n2c(Sc3ncnc4sccc34)nnc12 | 38.5% (inactive)
COC(=O)c1c(-c2cccs2)csc1NC(=O)CN1CCOCC1 | -10.4% (inactive)
O=C(c1ccc(S(=O)(=O)N2CCOCC2)cc1)N1CCc2ccccc2C1 | -7.6% (inactive)
Cc1c(NC(=O)c2ccc3c(c2)OCO3)cccc1-c1nc2ccccc2o1 | -9.8% (inactive)
COc1ccc2c(c1)OC(O)(C(F)(F)F)CC2=O (stereo not given) | -3.3% (inactive)
N#CC1=C(N)Oc2cc(O)ccc2C1c1ccccc1 (stereo not given) | -11.3% (inactive)
CC(=O)Nc1cccc(NC(=O)CSc2nnc(Cc3cccn3C)n2-c2ccc(F)cc2)c1 | -6.9% (inactive)
CCCCCCN=CC1=C(O)C(C(=O)OC)C(C)(C)CC1=O (stereo not given) | 20.5% (inactive)
CCSc1nsc(SCC)c1C(N)=O | -6.7% (inactive)
O=C(Cc1ccc(S(=O)(=O)N2CCOCC2)s1)Nc1ccc2c(c1)CCC2 | 3.3% (inactive)
Cn1c(Cn2nnc3ccccc32)nnc1SCC(=O)N1c2ccccc2Sc2ccccc21 | -9.1% (inactive)
O=C(CCc1nc2ccccc2[nH]1)Nc1ccc2c(c1)OCO2 | 5.9% (inactive)
Cc1cc(C)c2nc(N3CCCN(C(=O)c4ccco4)CC3)c(C#N)cc2c1 | 57.4% (active)
CC(C)CC(=O)Nc1ccccc1N1CCCC1 | -9.5% (inactive)
CCOC(=O)c1c(C)[nH]c(C(=O)OCC(=O)N2CCc3ccccc32)c1C | -15.4% (inactive)
O=c1[nH]cnc2c1oc1ccccc12 | 1.3% (inactive)

Compound | cytotoxicity
COc1ccc2[nH]c(=O)c(CN(Cc3nnnn3Cc3ccc(F)cc3)CC3CCCO3)cc2c1 (stereo not given) | -39.9% (inactive)
CCn1c(SCC(=O)c2cc(OC)ccc2OC)nnc1-c1ccncc1 | 6.4% (inactive)
O=C(Nc1ccc2nc(-c3ccco3)[nH]c2c1)c1cccs1 | 8% (inactive)
COC(=O)c1c(-c2ccc(F)cc2)noc1N | -23.1% (inactive)
CCOC(=O)N1CCN(C(=O)C2CCC(C(=O)N3CCN(C(=O)OCC)CC3)CC2)CC1 (stereo not given) | -3.2% (inactive)
Cc1onc(-c2ccccc2)c1C(=O)NCc1cccnc1 | 4.9% (inactive)
CCn1ncc(C2=NOC(C(=O)Nc3cccnc3)C2)c1C (stereo not given) | -4.8% (inactive)
COC(=O)c1ccc(C(=O)OC)nc1 | -18.5% (inactive)
COc1ccccc1Nc1nc(C2(C)CCC(=O)O2)cs1 (stereo not given) | 6.8% (inactive)
COc1ccc(NC(=O)C2CCCN(c3c4c(nc5ncnn35)CCC4)C2)cc1 (stereo not given) | -37.1% (inactive)
CCOc1ccccc1C1NC(=O)NC(C)=C1C(=O)OC1CCCCC1 (stereo not given) | 1.9% (inactive)
O=c1c2cccc3c2c(nn1CN1CCOCC1)-c1ccccc1-3 | 53% (active)
N#Cc1ccc(CSc2nnc(-c3cnccn3)o2)cc1 | -3% (inactive)
CCOc1ccc(C(=O)COC(=O)CC)cc1 | -1.4% (inactive)
CCC(c1nnnn1Cc1ccco1)N(Cc1cc2cc(OC)ccc2[nH]c1=O)C1CCCCC1 (stereo not given) | 97.7% (active)
CCc1nc(NC2CCCCC2)c(C#N)c2c1COC(C)(C)C2 | 63.4% (active)
CCc1nnc(NC(=O)c2cccc(C(=O)Nc3nnc(CC)s3)n2)s1 | 52.5% (active)
Cc1c(-c2nc(N)nc(Nc3ccccc3)n2)oc2ccccc12 | 52.8% (active)
CC(C)CCNc1nc2c(c(=O)n(Cc3cccc(F)c3)c(=O)n2C)n1C | 35.2% (inactive)
COc1ccccc1-c1nnc(NC(=O)c2ccc(S(=O)(=O)N(C)C)cc2)o1 | -2.7% (inactive)

Compound | cytotoxicity
CC(C)C1Cc2c(sc3c2c(=O)n(Cc2ccccc2)c2nncn32)CO1 (stereo not given) | 7.1% (inactive)
CCCCNC(=O)CS(=O)Cc1nc(-c2cccc(C)c2)oc1C (stereo not given) | 0.4% (inactive)
O=C(O)c1ccc(COc2ccc(CO)cc2Cl)cc1 | -12.9% (inactive)
Cc1[nH]n2c(=O)cc(C(C)(C)C)nc2c1-c1ccccc1 | 76.6% (active)
O=C(NCc1ccccc1)c1cccc(NC(=O)c2ccco2)c1 | 44.7% (inactive)
Cc1cccc(OCCC(=O)Nc2ccc(S(=O)(=O)N3CCCC3)cc2)c1 | -7% (inactive)
Oc1ccc(CNc2ccccc2F)c2cccnc12 | -4.7% (inactive)
CCOC(=O)c1sc(NC(C)=O)c(C(=O)OCC)c1C | 4.3% (inactive)
CCOc1ccc(S(=O)(=O)Nc2cc(OC)ccc2OC)cc1 | 73.1% (active)
Cc1ccc(Cl)c(Nc2ccccc2C(=O)O)c1Cl | 66.2% (active)
CC(=O)Nc1ccc(S(=O)(=O)NCC2CCC(C(=O)N3CCCCCC3)CC2)cc1 (stereo not given) | -6.2% (inactive)
CCCCCc1c(C)nc(Nc2nc(C)c3cc(OC)ccc3n2)[nH]c1=O | -0.5% (inactive)
CN1CCN(CC#CC2(O)CCCCC2)CC1 | -31.9% (inactive)
COCCCN1C(=O)c2[nH]nc(-c3ccccc3O)c2C1c1ccc(Cl)cc1 (stereo not given) | 67.3% (active)
CCC(=O)Nc1nc(C)nc(C)c1C(C)=O | -5.6% (inactive)
COc1ccc(N(CC(=O)NC2CCCC2)C(=O)Cn2nnc(-c3ccc(C)cc3)n2)cc1OC | -4.2% (inactive)
CC(OC(=O)C1CCN(S(=O)(=O)c2ccccc2)CC1)C(=O)Nc1ncc(Cl)cc1Cl (stereo not given) | -0.7% (inactive)
CN1CCN(Cc2nc3c(c(=O)[nH]c(=O)n3C)n2Cc2c(F)cccc2Cl)CC1 | -13.5% (inactive)
COc1ccc2c3c(cccc13)OCC2=O | 8.3% (inactive)
CCN1CCN(CCNC(=O)c2cn(C(C)c3ccccc3F)nn2)CC1 (stereo not given) | -5.9% (inactive)
